Source: PubChem (Broad Institute)
The entries come from a sample that favours hits as a whole.
ERAP1 HTS inh – blocks human ERAP1 aminopeptidase activity | Q9NZ08 | recombinant ERAP1, Leu-AMC fluorescence, 60 min | inhibition, % at 10.7 µM | 340,000 tested, 0.15% active;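 active means mean replicate inhibition of at least 30%, or all replicates individually reaching that 30% level; inactive means mean below 30% and not every replicate reaching it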
SIRT5 block – inhibitors of human sirtuin-5 desuccinylase; 330,000 tested, 1.1% active; inhibition, % at 15 µM; Purified SirT5, succinyl-peptide AMC, trypsin-coupled fluorescence; AID 652115; in the data active means inhibition above about 15%
PDI turbidity – blocks human protein disulfide isomerase activity; P07237; PDI insulin aggregation turbidity, A650, 90 min; inhibition, % at 10 µM; 350,000 tested, 0.052% active;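 active means mean inhibition across replicates of 30% or more, whatever share of single replicates reach that level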
Target sequence (P07237 whole entry, looked up): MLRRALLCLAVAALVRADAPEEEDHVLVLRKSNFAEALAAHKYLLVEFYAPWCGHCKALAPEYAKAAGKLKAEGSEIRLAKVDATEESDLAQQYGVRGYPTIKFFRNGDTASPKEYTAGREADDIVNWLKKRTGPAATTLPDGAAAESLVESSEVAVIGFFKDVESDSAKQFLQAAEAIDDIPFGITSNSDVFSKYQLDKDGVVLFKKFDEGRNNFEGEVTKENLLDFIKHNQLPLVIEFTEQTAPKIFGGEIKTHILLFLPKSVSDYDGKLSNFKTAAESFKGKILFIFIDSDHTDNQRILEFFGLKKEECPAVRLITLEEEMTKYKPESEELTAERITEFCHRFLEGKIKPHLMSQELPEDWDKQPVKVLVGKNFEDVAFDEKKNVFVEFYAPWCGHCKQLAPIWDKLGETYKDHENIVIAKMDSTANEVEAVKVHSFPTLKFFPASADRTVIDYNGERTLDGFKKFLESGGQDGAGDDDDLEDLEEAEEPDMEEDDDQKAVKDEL
HDAC3 inh – blocks human histone deacetylase 3; AID 2718; recombinant HDAC3, fluorogenic peptide/trypsin coupled, fluorescence; O15379; 320,000 tested, 0.15% active; inhibition, % at 8.3 µM; in the data active means inhibition above about 26%, passing the limit was not always enough
ERp5 block – blocks human ERp5 reductase activity on insulin | Q15084 | ERp5 insulin aggregation, absorbance 650 nm, 90 min | inhibition, % at 9.99 µM | 350,000 tested, 0.05% active;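 active means mean replicate inhibition above about 25%, with every replicate also reaching it, limit read from the data, passing the limit was not always enough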
Large screens that a line does not name were inactive; ! = repeats disagree.

C[C@@H]1CN([C@H](C)CO)C(=O)c2cccc(NC(=O)Nc3ccc4c(c3)OCO4)c2O[C@@H]1CN(C)S(=O)(=O)c1cn(C)cn1	SIRT5 block 16 (no result: PDI turbidity, HDAC3 inh)
CCC(=O)NC[C@H]1[C@@H](c2ccccc2)[C@H](CO)N1C(=O)C1CCC1	SIRT5 block 20 (no result: PDI turbidity, HDAC3 inh)
CCOc1ccccc1C(=O)N/N=C/c1coc2ccc(Cl)cc2c1=O	HDAC3 inh 32.3
CCOC(=O)N1CCN(C(=O)c2cc(COc3ccc4ncccc4c3)on2)CC1	SIRT5 block 20
COc1ccc(NC(=O)N(C)C[C@H]2Oc3ccc(NS(=O)(=O)c4ccccc4)cc3C(=O)N([C@@H](C)CO)C[C@@H]2C)cc1	ERp5 block 33 (no result: PDI turbidity, HDAC3 inh)
COc1ccccc1-c1ccc2c(c1)O[C@H](CN(C)S(=O)(=O)c1ccc(F)cc1)[C@@H](C)CN([C@@H](C)CO)S2(=O)=O	SIRT5 block 23 (no result: PDI turbidity, HDAC3 inh)
CCOC(=O)c1c(NC(=O)COC(=O)CCNS(=O)(=O)c2ccccc2)sc(C(=O)NC)c1C	ERAP1 HTS inh 38 (no result: HDAC3 inh)
C[C@H](CO)N1C[C@H](C)[C@@H](CN(C)S(=O)(=O)c2cn(C)cn2)Oc2ccc(NC(=O)C3CC3)cc2C1=O	none
CN1C(=O)c2cc(NS(C)(=O)=O)ccc2OC[C@@H]2O[C@@H](CC(=O)NCc3ccc(-c4ccccc4)cc3)CC[C@@H]21	SIRT5 block 15 (no result: PDI turbidity, HDAC3 inh)
C[C@H]1CN([C@@H](C)CO)C(=O)Cc2cc(NS(=O)(=O)c3cn(C)cn3)ccc2O[C@@H]1CN(C)CC1CCCCC1	none (no result: PDI turbidity, HDAC3 inh)
COc1ccc(S(=O)(=O)N(C)C[C@H]2OCCCC[C@@H](C)Oc3ccc(NS(=O)(=O)c4ccc(F)cc4)cc3C(=O)N([C@H](C)CO)C[C@H]2C)cc1	SIRT5 block 20.0 (no result: PDI turbidity, HDAC3 inh)
CC(=O)NN1C(=O)c2ccccc2NC1c1ccc(N(C)C)cc1 (stereo not drawn)	none
C[C@@H]1CN([C@H](C)CO)C(=O)c2cccc(NC(=O)C3CC3)c2O[C@H]1CN(C)C(=O)Nc1ccccc1	none (no result: PDI turbidity, HDAC3 inh)
Cc1ccc(S(=O)(=O)N2CC[C@H]3[C@@H](CO)N(C)c4ccc(-c5cccc(C#N)c5)cc4[C@H]32)cc1	none (no result: PDI turbidity, HDAC3 inh)
CC(=O)NC[C@@H]1[C@@H](c2ccc(-c3ccccc3F)cc2)[C@@H](CO)N1CCC(F)(F)F	SIRT5 block 25 (no result: PDI turbidity, HDAC3 inh)
O=C(C[C@@H]1C[C@@H]2c3cc(NS(=O)(=O)c4ccc(F)cc4)ccc3O[C@@H]2[C@@H](CO)O1)NCc1ccc(-c2ccccc2)cc1	none (no result: PDI turbidity, HDAC3 inh)
COc1ccc(S(=O)(=O)Nc2ccc3c(c2)C(=O)N([C@H](C)CO)C[C@H](C)[C@@H](CN(C)C(=O)Nc2ccccc2)O3)cc1	none (no result: SIRT5 block)
C[C@H](CO)N1C[C@H](C)[C@@H](CN(C)C(=O)Nc2ccccc2)Oc2ccc(NS(=O)(=O)c3ccc(Cl)cc3)cc2C1=O	none (no result: SIRT5 block, PDI turbidity, HDAC3 inh)
O=C(O)COc1ccc(/C=N/NC(=O)c2ccc(-c3csc(Nc4ccc(Cl)cc4)n3)cc2)cc1	SIRT5 block 28 (no result: HDAC3 inh)
CO[C@H]1CN(C)C(=O)c2cc(NC(=O)c3ccc4c(c3)OCO4)ccc2OC[C@@H](C)NC[C@@H]1C	none (no result: PDI turbidity, HDAC3 inh)
O=C(Nc1ccc(Cl)c(Cl)c1)N[C@@H]1CC[C@H](CCn2cc(C3CCCC3)nn2)O[C@@H]1CO	none (no result: PDI turbidity, HDAC3 inh)
O=C(Nc1ccccc1Cl)c1sccc1-c1ccccc1	SIRT5 block 79
C[C@@H]1CCCCO[C@H](CN(C)Cc2ccc(C(=O)Nc3ccccc3N)cc2)[C@@H](C)CN([C@H](C)CO)C(=O)c2cc(NS(=O)(=O)c3cccs3)ccc2O1	none (no result: SIRT5 block, PDI turbidity, HDAC3 inh)
COc1ccc(S(=O)(=O)Nc2ccc3c(c2)C(=O)N([C@H](C)CO)C[C@H](C)[C@H](CN(C)C(=O)Nc2ccccc2)O3)cc1	ERp5 block 29 (no result: PDI turbidity, HDAC3 inh)
O=C(C[n+]1ccccc1)N/N=C/c1ccc(F)cc1	SIRT5 block 112
O=C(CC1CC1)Nc1ccc2c(c1)[C@@H]1C[C@@H](CC(=O)N3CCc4ccccc4C3)O[C@H](CO)[C@@H]1O2	none (no result: PDI turbidity, HDAC3 inh)
O=C1CN(C(=O)CSc2nc(-c3ccc(Cl)cc3)cs2)c2ccccc2N1	SIRT5 block 15
CCC(=O)Nc1cccc(-c2cc3ccccc3oc2=O)c1	SIRT5 block 28
[N-]=C=C1C(=S)NC(=O)[C@H]([n+]2ccccc2)[C@H]1c1ccc(Cl)cc1	SIRT5 block 33.8
COc1ccc(CCN(Cc2cc3ccc(C)cc3n3nnnc23)C(C)=O)cc1OC	SIRT5 block 26
COc1ccccc1-c1cc(-c2ccccc2)nc(SCC(=O)O)c1C#N	ERAP1 HTS inh 42
COc1ccc(C(=O)COC(=O)CCN2C(=O)C3C4CC(C(Br)C4Br)C3C2=O)cc1 (stereo not drawn)	none (no result: ERAP1 HTS inh, SIRT5 block, ERp5 block)
COCC(=O)N1[C@H](CO)[C@@H](c2ccccc2)[C@@H]1CNC(=O)c1ccccn1	SIRT5 block 15 (no result: PDI turbidity, HDAC3 inh)
COc1cnn(-c2cccc(C)c2)c(=O)c1Cl	none
CN1C(=O)c2cc(NC(=O)c3ccc(F)cc3)ccc2OC[C@@H]2O[C@H](CC(=O)NCC3CC3)CC[C@@H]21	none (no result: PDI turbidity, HDAC3 inh)
Cc1cc(NS(=O)(=O)c2ccc(NC(=O)c3cnc4scc(C)n4c3=O)cc2)nc(C)n1	none (no result: PDI turbidity, HDAC3 inh)
Cc1ccc(Cc2c(-c3ccccc3)nc3ccc(Br)cn23)cc1	none (no result: HDAC3 inh)
O=C(C1CCCC1)N1CC2(C1)[C@H](c1ccccc1)[C@@H](CO)N2Cc1ccc(Cl)cc1	SIRT5 block 31 (no result: PDI turbidity, HDAC3 inh)
CS(=O)(=O)N1[C@@H]2c3ccc(-c4cccc(F)c4)c(=O)n3C[C@@H]2[C@@H](CO)[C@@H]1C(=O)NC1CCC1	none (no result: PDI turbidity, HDAC3 inh)
Cn1c(=S)[nH]c2sc3c(c2c1=O)CCC(C(C)(C)C)C3 (stereo not drawn)	SIRT5 block 35
C[C@H](CO)N1C[C@H](C)[C@@H](CN(C)S(=O)(=O)c2ccc(F)cc2)Oc2cc(-c3cccc(F)c3)ccc2S1(=O)=O	SIRT5 block 17 (no result: PDI turbidity, HDAC3 inh)
Nc1ccc(C(=O)Nc2ccc3c(O)cc(S(=O)(=O)O)cc3c2)cc1	SIRT5 block 66 (no result: HDAC3 inh)
C[C@@H]1CCCCO[C@@H](CN(C)S(=O)(=O)c2ccc(F)cc2)[C@H](C)CN([C@@H](C)CO)C(=O)c2cc(NC(=O)Nc3ccc4c(c3)OCO4)ccc2O1	SIRT5 block 21 (no result: PDI turbidity, HDAC3 inh)
O=C(O)c1ccc(N/N=C/C2=C(N3CCOCC3)C(=C\c3ccccc3)/CC2)cc1	SIRT5 block 19
C[C@H](CO)N1C[C@H](C)[C@@H](CN(C)Cc2cccnc2)Oc2cc(C#CC3CCCC3)ccc2S1(=O)=O	SIRT5 block 15 (no result: PDI turbidity, HDAC3 inh)
COc1ccc(S(=O)(=O)Nc2ccc3c(c2)C(=O)N([C@@H](C)CO)C[C@@H](C)[C@@H](CN(C)Cc2ccc(C(F)(F)F)cc2)OCCCC[C@@H](C)O3)cc1	SIRT5 block 22 (no result: PDI turbidity, HDAC3 inh)
C[C@@H]1CN([C@H](C)CO)C(=O)c2cc(NC(=O)CCC(F)(F)F)ccc2O[C@@H](C)CCCCO[C@H]1CN(C)C(=O)NC1CCCCC1	none (no result: PDI turbidity, HDAC3 inh)
CCc1nc2ccc(C(=O)N(CC)CCN(C)C)cn2c1N(CC)C(=O)NCCc1ccccc1	SIRT5 block 29 (no result: HDAC3 inh)
C[C@@H](NC(=O)/C(C#N)=C/c1ccc(O)c(O)c1)c1ccccc1	none
COC(=O)c1ccc(Cn2cc(C(F)(F)F)ccc2=O)cc1	none (no result: SIRT5 block)
CCCOc1ccc(-c2nn(-c3ccccc3)cc2/C=C2\SC(N)=NC2=O)cc1C	none
C/C=C/c1ccc([C@@H]2[C@@H](CN(C)S(C)(=O)=O)N(C(=O)CC)[C@H]2CO)cc1	none (no result: PDI turbidity, HDAC3 inh)
COc1cc(/C=C2\N=C(C)OC2=O)cc(Cl)c1OC(C)=O	none
